Assay results: PubChem BioAssay (NCI)
“And” between values parts separate entries of the source, which are not always exact repeats. Equal values may be shown once. This is part of a sample that, as a whole, favours compounds with a hit. Of some 83,000 tested, about 20% had one in any assay.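 Negative percent growth values reflect cell death: -40 means 40% of the cells present at the start died, and -100 means all died.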 The source made the active and inactive calls. How the source made its calls: active means growth percent below 10; inactive means the rest.

Assays:
Test in all cases: NCI-60 one-dose screen, 48 h (100 = growth as untreated, 0 = no growth, -100 = all killed)
Settings in all cases: 10 µM unless noted
T-47D breast = test system: T-47D breast
BT-549 breast = test system: BT-549 breast
MDA-MB-435 melanoma = test system: MDA-MB-435 melanoma
SW-620 colon = test system: SW-620 colon
MCF7 breast = test system: MCF7 breast
HCT-116 colon = test system: HCT-116 colon
HCC-2998 colon = test system: HCC-2998 colon
KM12 colon = test system: KM12 colon

Measured: growth

O=C(Nc1ccc2ccccc2c1)c1cc2ccccc2cc1O
inactive: T-47D breast 83.3% | BT-549 breast 81.5% | MDA-MB-435 melanoma 103% | SW-620 colon 103% | MCF7 breast 65.9% | HCT-116 colon 92.3% | HCC-2998 colon 107%
active: KM12 colon -36.8%

COc1nc2ccc(C)cc2cc1/C=[N+](\[O-])c1ccccc1
inactive: T-47D breast 66.5% | BT-549 breast 95.8% | MDA-MB-435 melanoma 96.9% | SW-620 colon 49.9% | MCF7 breast 58.6% | HCT-116 colon 15.1% | HCC-2998 colon 98.2% | KM12 colon 90.5%

CN(C)CCN1C(=O)c2c(c3c4ccccc4n4c3c3c2c2ccccc2n3C2CC(O)C(O)C4(C)O2)C1=O (centres undefined)
active: MCF7 breast 6.41%
inactive: T-47D breast 30.1% | BT-549 breast 62.9% | MDA-MB-435 melanoma 32.1% | SW-620 colon 18.5% | HCT-116 colon 22.4% | HCC-2998 colon 26.4% | KM12 colon 34.2%

C[C@@H]1CC[C@@H]2[C@@H]1[C@H](OC(=O)/C=C/c1ccccc1)[C@]1(c3ccccc3)C[C@@H](NC(=O)CO)[C@@]2(C)O1
inactive: T-47D breast 93.3% | BT-549 breast 114% | MDA-MB-435 melanoma 100% | SW-620 colon 104% | MCF7 breast 79.4% | HCT-116 colon 100% | HCC-2998 colon 104% | KM12 colon 94.8%

CC12OC(CC(O)C1O)n1c3ccccc3c3c4c(c5c6ccccc6n2c5c31)C(=O)N(CCN1CCOCC1)C4=O (centres undefined)
inactive: BT-549 breast 22.6% | MDA-MB-435 melanoma 21.7% | SW-620 colon 16% | HCT-116 colon 14.1% | KM12 colon 14.6%
active: T-47D breast -5.19% | MCF7 breast 4.28% | HCC-2998 colon 6.48%

CCNC(=O)Nc1ncccc1OCc1ccc(F)cc1
inactive: T-47D breast 90.3% | BT-549 breast 114% | MDA-MB-435 melanoma 101% | SW-620 colon 104% | MCF7 breast 84% | HCT-116 colon 97.9% | HCC-2998 colon 91.2% | KM12 colon 88.1%

O=C(NCc1ccc(Cn2c(=O)sn(-c3ccc(Cl)cc3)c2=O)cc1)OCc1ccc2c(Cl)cc(Cl)c(O)c2n1
inactive: T-47D breast 60.2% | BT-549 breast 60.6% | MDA-MB-435 melanoma 54.7% | SW-620 colon 49.3% | MCF7 breast 50.3% | HCT-116 colon 29.3% | HCC-2998 colon 67.9% | KM12 colon 23.5%

N#Cc1ccccc1OCC(=O)Nc1nc2c(s1)COc1ccccc1-2
inactive: T-47D breast 86.2% | BT-549 breast 122% | MDA-MB-435 melanoma 104% | SW-620 colon 103% | MCF7 breast 91.4% | HCT-116 colon 102% | HCC-2998 colon 103% | KM12 colon 105%

CCCCCCCC/C=C\CCCCCCCCOc1ccccc1CC(=O)NCC[N+]1(C)CCOCC1
inactive: T-47D breast 84.4% | BT-549 breast 82.3% | MDA-MB-435 melanoma 95.8% | SW-620 colon 81.7% | MCF7 breast 82.2% | HCT-116 colon 71.8% | HCC-2998 colon 45.4% | KM12 colon 47.3%

COc1ccc(-c2c[nH]c(C(=O)O)c2-c2cc(OC)c(OC)c(OC)c2)cc1
inactive: T-47D breast 15.3% | BT-549 breast 65.8% | SW-620 colon 23.6% | MCF7 breast 24.2% | HCT-116 colon 29.6% | HCC-2998 colon 84.6% | KM12 colon 25%
active: MDA-MB-435 melanoma -21.3%

C=C1C(=O)O[C@H]2[C@H]1CC/C(COC(=O)NCCCCNC(=O)OC/C1=C/CC[C@@]3(C)O[C@H]3[C@H]3OC(=O)C(=C)[C@@H]3CC1)=C\CC[C@@]1(C)O[C@@H]21
active: T-47D breast 9.48% | BT-549 breast -40% | MDA-MB-435 melanoma -25.6% | SW-620 colon -27.8% | MCF7 breast 9.53% | HCT-116 colon -65.2%
inactive: HCC-2998 colon 89.5% | KM12 colon 88.2%

CCN(CC)CCOc1ccc(/C(=C(\Cl)c2ccccc2)c2ccccc2)cc1
active: MDA-MB-435 melanoma 7.34% | SW-620 colon -55%
inactive: T-47D breast 23.4% and 48.9% | BT-549 breast 43.4% and 92.6% | MCF7 breast 16.2% and 27.4% | HCT-116 colon 11.4% and 57.8% | HCC-2998 colon 35.7% and 98.3% | KM12 colon 21.8% and 75.9%

COC(=O)c1nc(-c2ccc(C)cc2)oc1S(=O)(=O)c1ccc(Cl)cc1
inactive: T-47D breast 88.6% | BT-549 breast 83.4% | MDA-MB-435 melanoma 107% | SW-620 colon 80% | MCF7 breast 89.8% | HCT-116 colon 77.7% | HCC-2998 colon 112% | KM12 colon 116%

Oc1ccccc1C=Nc1ccc(N2CCN(c3ccccc3)CC2)cc1
inactive: T-47D breast 81.7% | BT-549 breast 54.8% | MDA-MB-435 melanoma 96.5% | SW-620 colon 110% | MCF7 breast 84% | HCT-116 colon 87.1% | HCC-2998 colon 90.2% | KM12 colon 103%

Cc1cccc(-c2nnc(SCC(=O)Nc3ncc(Cc4ccccc4)s3)n2N2C(=O)CSC2=S)c1
inactive: T-47D breast 43.8% | BT-549 breast 78.5% | MDA-MB-435 melanoma 48.5% | SW-620 colon 49.6% | MCF7 breast 56.2% | HCT-116 colon 25% | HCC-2998 colon 70.9% | KM12 colon 71.7%

COc1ccc(-c2ccc(-c3ccc(C(=N)N)cn3)s2)cc1Cl
inactive: BT-549 breast 107%
active: T-47D breast -43.4% | MDA-MB-435 melanoma -96.9% | SW-620 colon -87.5% | MCF7 breast -68.9% | HCT-116 colon -62.6% | HCC-2998 colon -80.9% | KM12 colon -45.3%

O=S(=O)(Nc1cc(Sc2cccc3cccnc23)c(O)c2ccccc12)c1ccc(F)cc1
inactive: BT-549 breast 30.7% | HCC-2998 colon 40% | KM12 colon 16.5%
active: T-47D breast -40.3% | MDA-MB-435 melanoma 7.68% | SW-620 colon -69.3% | MCF7 breast -53.4% | HCT-116 colon -88.5%

O=C1c2cccc3cccc(c23)C(=O)N1N1C(=O)c2cccc3c(N4CCNCC4)ccc(c23)C1=O
inactive: T-47D breast 93.6% | BT-549 breast 89.8% | MDA-MB-435 melanoma 99.9% | SW-620 colon 78.7% | MCF7 breast 29% | HCT-116 colon 58.1% | HCC-2998 colon 79.4% | KM12 colon 82.2%

OCCN1CCN(CC/C=C2\c3ccccc3Sc3ccc(Cl)cc32)CC1
17.3% (inactive) and 4.22% (active): MCF7 breast
2.71% (active) and 36.2% (inactive): KM12 colon
inactive: T-47D breast 48.6% and 57.4% | BT-549 breast 67.5%
-91.4% (active) and 12.7% (inactive): HCC-2998 colon
active: MDA-MB-435 melanoma -70.8% and -44.4% | SW-620 colon -75.2% and 0.592% | HCT-116 colon -59.8% and -45.1%

O=C(Nc1ncc(Cc2cccc(C(F)(F)F)c2)s1)c1ccc(-n2cnnn2)cc1
inactive: T-47D breast 44.7% | BT-549 breast 67.6% | MDA-MB-435 melanoma 24% | SW-620 colon 53.4% | MCF7 breast 28.7% | HCT-116 colon 42.4% | HCC-2998 colon 48.9% | KM12 colon 28.8%

CC(=O)c1c(C)nc(SCC(=O)Nc2ccc(Cl)cc2)n1-c1ccc(Cl)cc1
inactive: T-47D breast 72.1% | BT-549 breast 92.1% | MDA-MB-435 melanoma 89.6% | SW-620 colon 87.6% | MCF7 breast 82.9% | HCT-116 colon 67.7% | HCC-2998 colon 102% | KM12 colon 98.5%

Cc1ccc(-c2nc(C#N)c(S(=O)(=O)N(C)C)o2)cc1
inactive: T-47D breast 75.3% | BT-549 breast 77.4% | MDA-MB-435 melanoma 97.7% | SW-620 colon 81% | MCF7 breast 46.1% | HCT-116 colon 63.2% | HCC-2998 colon 93.1% | KM12 colon 95.4%

NC(=O)c1c(NC(=O)/C=C/c2cccs2)sc2c1CCC(=O)C2
active: HCT-116 colon 8.1%
inactive: T-47D breast 16.2% | BT-549 breast 20.1% | MDA-MB-435 melanoma 14.2% | SW-620 colon 15.1% | MCF7 breast 14.1% | HCC-2998 colon 85.2% | KM12 colon 14.8%

COc1ccc(-c2ccc(-c3ccc(C(=N)N)cn3)o2)cc1Cl
inactive: T-47D breast 31.1% | BT-549 breast 57.8% | HCC-2998 colon 67.5% | KM12 colon 16.4%
active: MDA-MB-435 melanoma -69.4% | SW-620 colon -50.3% | MCF7 breast -31.1% | HCT-116 colon 0.389%

Cn1cc2c(=O)nc3c(-c4nc5ccccc5[nH]4)n[nH]n3c2n1
inactive: T-47D breast 67.6% | BT-549 breast 34.7% | MDA-MB-435 melanoma 73.9% | SW-620 colon 97.2% | MCF7 breast 65.7% | HCT-116 colon 80.6% | HCC-2998 colon 84.8% | KM12 colon 73.9%

Cc1nn(-c2nc(-c3cc4ccccc4oc3=O)cs2)c(C)c1N=Nc1ccccc1
inactive: T-47D breast 95.3% | BT-549 breast 99.7% | MDA-MB-435 melanoma 101% | SW-620 colon 103% | MCF7 breast 89.3% | HCT-116 colon 105% | HCC-2998 colon 111% | KM12 colon 100%

COC(=O)c1c2c(c(C)[n+]([O-])c1C)C(=O)C(NCCN1CCOCC1)=CC2=O
inactive: T-47D breast 80.6% | BT-549 breast 91.4% | MDA-MB-435 melanoma 49.9% | SW-620 colon 64.3% | MCF7 breast 55.9% | HCT-116 colon 28.3% | HCC-2998 colon 74.1% | KM12 colon 71.6%

CCOc1ccc(C(=O)Cc2ccccc2)cc1
inactive: T-47D breast 98% and 100% | BT-549 breast 113% and 116% | MDA-MB-435 melanoma 106% and 102% | SW-620 colon 108% and 110% | MCF7 breast 103% and 104% | HCT-116 colon 107% and 110% | HCC-2998 colon 106% and 98.2% | KM12 colon 116% and 110%
